From PubChem BioAssay
Values without a mark were called inactive. Where a call stands in place of a potency, no number is given. For some assays here: Potency and affinity values are given separately. Activity calls are given as the source filed them. Unless noted, no rule for the calls is given here.

How the values were obtained:
[1] = antimalarial activity against Dd2 strain (AID 2302;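 active = growth inhibition above 50% at the single 2 µM test dose, taken to imply half-maximal potency below 2 µM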); details: P. falciparum Dd2 in RBCs, LDH growth readout, 72 h; at 2 µM; hits give high values
[2] = human hepatoma cell viability loss – ATP luminescence, cytotoxicity control for P. falciparum antimalarial project, primary screen (AID 2303;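 active = inhibition above 50%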); details: HepG2 viability, 24-48 h, at 10 µM, hits give high values
[3] = target: L-lactate dehydrogenase (Plasmodium falciparum (isolate CDC / Honduras)) (UniProt Q27743); assay: PfLDH activity inhibition – cell lysate, 3D7 strain, counter-screen for P. falciparum growth inhibition project (AID 2304); details: P. falciparum 3D7 crude extract, LDH APAD/NBT absorbance; at 2 µM; hits give high values
[4] = inhibition of 3D7 malaria parasite growth – strain 3D7 (AID 2306); details: P. falciparum 3D7 erythrocytic growth, LDH absorbance, 72 h; at 2 µM; hits give high values
[5] = target: Calcium-dependent protein kinase 1 (Plasmodium falciparum (isolate 3D7)) (UniProt P62344); assay: PfCDPK1 kinase inhibitors, biochemical, TCAMS library (AID 1159585; cut-off not given, nearly all actives have IC50 up to about 0.98 µM;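 also: inhibitors leave more ATP so luminescence rises with inhibition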); details: recombinant PfCDPK1, Kinase-Glo ATP depletion luminescence
[6] = target: Plasmodium falciparum protein kinase 6 (PK6, PF3D7_1337100) (UniProt Q8IDW1); assay: PfPK6 kinase inhibitors, biochemical, TCAMS library (AID 1159586); details: recombinant PfPK6, Kinase-Glo ATP depletion luminescence
[7] = target: Protein kinase 7 (PK7), Plasmodium falciparum 3D7 (PF3D7_0213400) (UniProt Q7YTF7); assay: inhibition of Plasmodium PK7 catalytic activity – biochemical, TCAMS antimalarial set, Kinase-Glo luminescence (AID 1159587); details: recombinant PfPK7, Kinase-Glo ATP depletion luminescence
[8] = target: Calcium-dependent protein kinase 4 (Plasmodium falciparum (isolate 3D7)) (UniProt Q8IBS5); assay: PfCDPK4 kinase inhibitors, biochemical, TCAMS library (AID 1159588; cut-off not given, nearly all actives have IC50 up to about 0.91 µM); details: recombinant PfCDPK4, Kinase-Glo ATP depletion luminescence
Sequence of Calcium-dependent protein kinase 4 (Plasmodium falciparum (isolate 3D7)) (Q8IBS5 whole entry, looked up): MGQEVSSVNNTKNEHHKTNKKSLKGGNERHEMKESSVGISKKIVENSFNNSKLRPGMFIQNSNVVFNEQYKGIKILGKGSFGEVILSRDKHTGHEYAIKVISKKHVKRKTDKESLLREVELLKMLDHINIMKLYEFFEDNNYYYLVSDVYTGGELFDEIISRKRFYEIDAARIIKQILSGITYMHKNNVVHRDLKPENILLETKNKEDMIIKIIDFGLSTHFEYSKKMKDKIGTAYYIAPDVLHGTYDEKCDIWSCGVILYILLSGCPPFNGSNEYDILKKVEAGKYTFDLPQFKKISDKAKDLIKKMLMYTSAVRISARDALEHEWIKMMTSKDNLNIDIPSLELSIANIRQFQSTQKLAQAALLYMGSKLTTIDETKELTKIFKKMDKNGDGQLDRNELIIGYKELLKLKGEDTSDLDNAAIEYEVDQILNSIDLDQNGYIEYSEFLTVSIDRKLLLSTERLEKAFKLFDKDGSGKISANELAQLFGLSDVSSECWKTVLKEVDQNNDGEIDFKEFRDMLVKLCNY

Sequence of Protein kinase 7 (PK7), Plasmodium falciparum 3D7 (PF3D7_0213400) (Q7YTF7 1-343): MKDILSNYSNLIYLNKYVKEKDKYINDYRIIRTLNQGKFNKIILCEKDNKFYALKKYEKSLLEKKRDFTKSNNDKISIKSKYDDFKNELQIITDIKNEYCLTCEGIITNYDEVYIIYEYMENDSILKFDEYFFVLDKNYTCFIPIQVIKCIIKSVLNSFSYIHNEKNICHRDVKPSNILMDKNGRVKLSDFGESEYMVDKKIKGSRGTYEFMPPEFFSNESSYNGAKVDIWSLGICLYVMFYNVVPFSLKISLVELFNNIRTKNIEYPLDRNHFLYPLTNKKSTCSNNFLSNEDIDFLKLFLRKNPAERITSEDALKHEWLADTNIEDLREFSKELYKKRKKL
Sequence of Plasmodium falciparum protein kinase 6 (PK6, PF3D7_1337100) (Q8IDW1 1-305): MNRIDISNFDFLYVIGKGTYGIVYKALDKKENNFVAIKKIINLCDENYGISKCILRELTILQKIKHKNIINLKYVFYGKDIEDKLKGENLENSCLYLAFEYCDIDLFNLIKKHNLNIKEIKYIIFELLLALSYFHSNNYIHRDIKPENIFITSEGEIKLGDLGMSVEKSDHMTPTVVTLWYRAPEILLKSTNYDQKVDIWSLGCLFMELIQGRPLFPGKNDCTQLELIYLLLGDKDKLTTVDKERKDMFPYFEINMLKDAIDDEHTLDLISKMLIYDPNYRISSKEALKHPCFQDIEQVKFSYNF
Sequence of L-lactate dehydrogenase (Plasmodium falciparum (isolate CDC / Honduras)) (Q27743 whole entry, looked up): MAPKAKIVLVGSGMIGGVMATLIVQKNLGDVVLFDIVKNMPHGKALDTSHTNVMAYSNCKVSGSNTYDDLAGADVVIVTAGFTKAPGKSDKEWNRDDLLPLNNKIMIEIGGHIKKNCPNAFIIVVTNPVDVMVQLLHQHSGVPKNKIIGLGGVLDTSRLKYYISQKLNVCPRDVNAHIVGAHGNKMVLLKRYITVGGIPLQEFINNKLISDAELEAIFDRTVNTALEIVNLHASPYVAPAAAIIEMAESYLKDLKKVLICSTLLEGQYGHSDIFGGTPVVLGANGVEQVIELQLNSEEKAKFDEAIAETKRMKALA
Sequence of Calcium-dependent protein kinase 1 (Plasmodium falciparum (isolate 3D7)) (P62344 whole entry, looked up): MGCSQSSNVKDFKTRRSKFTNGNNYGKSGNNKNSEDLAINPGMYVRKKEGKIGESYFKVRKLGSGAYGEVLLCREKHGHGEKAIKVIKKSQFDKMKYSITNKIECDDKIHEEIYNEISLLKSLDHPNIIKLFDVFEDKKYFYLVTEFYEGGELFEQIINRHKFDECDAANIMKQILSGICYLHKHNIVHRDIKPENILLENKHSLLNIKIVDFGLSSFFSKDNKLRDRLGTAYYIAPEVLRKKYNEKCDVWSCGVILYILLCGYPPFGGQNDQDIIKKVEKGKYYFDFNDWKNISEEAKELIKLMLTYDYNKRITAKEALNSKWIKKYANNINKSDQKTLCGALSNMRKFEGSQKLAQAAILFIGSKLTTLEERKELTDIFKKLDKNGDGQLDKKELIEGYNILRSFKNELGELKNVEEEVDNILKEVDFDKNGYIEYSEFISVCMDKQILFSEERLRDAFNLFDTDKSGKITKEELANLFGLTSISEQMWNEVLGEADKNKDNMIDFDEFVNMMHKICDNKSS

Structure (SMILES) | growth inhibition [1] | inhibition [2] | inhibition [3] [%] | growth inhibition [4] | outcome [5] | outcome [6] | outcome [7] | outcome [8]
c1cc(CNC2Cc3ccccc3C2)cc(-c2cnc(N3CCNCC3)nc2)c1 | 65% (active) | 43% | -9 | 93% (active) | inactive | inactive | inactive | inactive
O=C(NCc1ccc(Cl)c(Cl)c1)c1ccc(-c2nc3ccc(F)cc3[nH]2)cc1 | 9% | 0% | 1 | 93% (active) | inactive | inactive | inactive | inactive
O=C(CNc1ccncc1)c1c[nH]c2ccccc12 | 62% (active) | 31% | -3 | 90% (active) | inactive | inactive | inactive | inactive
COc1ccc(NC(=O)c2csc(-c3cc(NC(=O)c4ccnc(N5CCCC5)c4)ccc3C)c2)cc1N1CCN(C)CC1 | 80% (active) | 4% | 1 | 100% (active) | inactive | inactive | inactive | inactive
c1cc(CN2CCC(CCN3CCCCC3)CC2)cc(-c2csc(-c3nc4ccccc4[nH]3)c2)c1 | 99% (active) | 89% (active) | -3 | 99% (active) | inactive | inactive | inactive | inactive
OC(COc1ccccc1-c1nc2ccccc2o1)CN1CCCN(CCc2ccccc2)CC1 (stereo not given) | 2% | 39% | -5 | 97% (active) | inactive | inactive | inactive | inactive
Nc1cnc(C#Cc2cc3ncnc(N(CCN4CCOCC4)c4ccc(OCc5cccc(F)c5)c(Cl)c4)c3s2)cn1 | 57% (active) | -8% | -9 | 87% (active) | inactive | inactive | inactive | inactive
COc1ccc(NC(=O)[C@H](CC(C)C)Nc2cc(C)nc(NCCc3ccccc3)n2)cc1 | 74% (active) | 13% | -2 | 101% (active) | inactive | inactive | inactive | inactive
O=C(Nc1ccc(-c2nc3ccccc3[nH]2)cc1)c1ccc(-c2cccc([N+](=O)[O-])c2)o1 | 97% (active) | 47% | -2 | 101% (active) | inactive | inactive | inactive | inactive
COC(=O)C1=CNC=C(C(=O)OC)C1c1ccc(Cl)c([N+](=O)[O-])c1 | 79% (active) | -1% | -4 | 93% (active) | inactive | inactive | inactive | inactive
O=C(NCC1CCN(Cc2cccc(F)c2)C1)c1cc(-c2cccc(C(F)(F)F)c2)cs1 (stereo not given) | 10% | 31% | -2 | 96% (active) | inactive | inactive | inactive | inactive
Clc1ccc(Nc2nc(NCc3ccccc3)nc(N/N=C/c3ccccn3)n2)cc1 | 91% (active) | 41% | 3 | 99% (active) | inactive | inactive | inactive | inactive
CC(C)c1ccc(CN2CCC(CNC(=O)c3cc(-c4cccc(F)c4)cs3)C2)cc1 (stereo not given) | 46% | 59% (active) | 5 | 100% (active) | inactive | inactive | inactive | inactive
CCNc1cc(C(=O)N[C@@H](Cc2ccccc2)[C@H](O)CNC2CCSCC2)cc(N2CCCC2=O)c1 | 98% (active) | 0% | -1 | 99% (active) | inactive | inactive | inactive | inactive
CCOC(=O)c1ccc(OCc2ccc(-c3ccccc3)cc2)cc1 | -1% | 18% | 3 | 96% (active) | inactive | inactive | inactive | inactive
Cc1ccc2c(Cl)c(C(=O)N3CC(C)OC(C)C3)sc2c1 (stereo not given) | 98% (active) | 4% | 3 | 100% (active) | inactive | inactive | inactive | inactive
NC(=O)c1ccc(C(=O)Nc2cccc(-c3ccc(-c4nc5ccc(C(F)(F)F)cc5[nH]4)cc3)c2)cc1 | 31% | 35% | -1 | 100% (active) | inactive | inactive | inactive | inactive
Cc1cccc(NC(=O)Nc2ccc(I)c(OCCN(C)C)c2)c1C | 17% | 13% | 1 | 96% (active) | inactive | inactive | inactive | inactive
O=C(CC(=O)C(F)(F)F)c1ccccc1[N+](=O)[O-] | 95% (active) | 65% (active) | -6 | 97% (active) | inactive | inactive | inactive | inactive
Cn1c(Sc2ncnc3sccc23)nc2ccccc21 | 100% (active) | -12% | 5 | 100% (active) | inactive | inactive | inactive | inactive

Structure (SMILES) | growth inhibition [1] | inhibition [2] | inhibition [3] [%] | growth inhibition [4] | outcome [5] | outcome [6] | outcome [7] | outcome [8]
COc1cc2nc(SCC(C)C)n(CCCn3ccnc3)c(=N)c2cc1OC | 78% (active) | 15% | -2 | 99% (active) | inactive | inactive | inactive | inactive
CCCCN1CCN(c2cc(NS(=O)(=O)c3cccc(C(=O)Nc4ccc(C(F)(F)F)cc4)c3)ccc2OC)CC1 | 7% | 6% | 4 | 99% (active) | inactive | inactive | inactive | inactive
O=C(/C=C/c1cccc(OC(F)(F)F)c1)NCCCCCN1CCC(c2c[nH]c3ccccc23)CC1 | 13% | 27% | -6 | 93% (active) | inactive | inactive | inactive | inactive
Cc1ccc(F)cc1S(=O)(=O)N1CCCCC(c2ccc(C(F)(F)F)cc2)=N1 | 75% (active) | 8% | 7 | 82% (active) | inactive | inactive | inactive | inactive
CC(C)c1ccc(S(=O)(=O)N(c2ccc3c(c2)OCO3)C2CCN(Cc3ccccc3)C2)cc1 (stereo not given) | 92% (active) | 1% | 0 | 100% (active) | inactive | inactive | inactive | inactive
COc1cc2ncnc(Nc3ccc(OCc4ccccc4Br)c(OC)c3)c2cc1OC | 62% (active) | 11% | -1 | 100% (active) | inactive | inactive | inactive | inactive
O=C(/C=C/c1ccc(Cl)c(Cl)c1)NCC[C@@H]1C[C@H]1CCN1CCC(c2c[nH]c3ccccc23)CC1 | 22% | 98% (active) | -8 | 96% (active) | inactive | inactive | inactive | inactive
CCc1c(CCNCCCCCNCCc2ccc(OC)c(OC)c2CC)ccc(OC)c1OC | 1% | 59% (active) | -1 | 101% (active) | inactive | inactive | inactive | inactive
Cc1c[nH]c2ccc(/C=C/C(=O)NC3CCC(CCN4CCc5ccc(C#N)cc5CC4)CC3)cc12 (stereo not given) | 91% (active) | 9% | 0 | 101% (active) | inactive | inactive | inactive | inactive
CN(C)c1ccc(N2C(N)=NC(N)=NC23CCCC3)cc1 | 0% | 1% | -2 | 97% (active) | inactive | inactive | inactive | inactive
CCCCCCN1CCN(Cc2cccc(NC(=O)c3ccc(Cl)c(Cl)c3)c2)CC1 | 51% (active) | 31% | -4 | 85% (active) | inactive | inactive | inactive | inactive
CCOc1ccc(-c2nonc2NC(=O)c2cccs2)cc1OCC | 100% (active) | 6% | 4 | 101% (active) | inactive | inactive | inactive | inactive
OCCN1CCN(C2Cc3ccc(F)cc3Sc3ccc(Cl)cc32)CC1 (stereo not given) | 26% | 56% (active) | 3 | 98% (active) | inactive | inactive | inactive | inactive
NC(=O)c1ccccc1OCC(=O)Nc1cccc(-c2cccc(-c3nc4ccccc4[nH]3)c2)c1 | 46% | 23% | 3 | 88% (active) | inactive | inactive | inactive | inactive
CCCN1CCN(c2ccc(NS(=O)(=O)c3ccc(C(=O)Nc4ccc(Cl)cc4)cc3)cc2)CC1 | 50% (active) | 4% | -4 | 100% (active) | inactive | inactive | inactive | inactive
CCc1nc2c(cnn2CC)c(NC2CCOCC2)c1CNC(=O)c1ccoc1C | 87% (active) | 6% | 2 | 97% (active) | inactive | inactive | inactive | inactive
O=S1(=O)NC2(CCN(CCc3ccc(Cl)cc3)CC2)Nc2cc(F)cc(F)c21 | 5% | 7% | -1 | 86% (active) | inactive | inactive | inactive | inactive
O=C(c1cc(C(=O)Nc2ccc(F)cc2)c(=O)n(-c2ccc(F)cc2)c1)c1cc(Cl)ccc1O | 98% (active) | 13% | -4 | 101% (active) | inactive | inactive | inactive | inactive
Cc1ccc(CN2CCN(c3cc4c(cc3Cl)CCN4C(=O)Cc3ccc(NC(=O)c4ccc(C(F)(F)F)cc4)cc3)CC2)cc1 | -8% | 15% | 4 | 88% (active) | inactive | inactive | inactive | inactive
CC(=O)N(C)C1CCN(Cc2cccc(-c3ccc(-c4nc5ccc(C(F)(F)F)cc5[nH]4)cc3)c2)C1 (stereo not given) | 94% (active) | 31% | 3 | 100% (active) | inactive | inactive | inactive | inactive
